# Results reported in the supplement of paper PMC13380429.
# Test system: Vero E6 infected with SARS-CoV-2
# Assay: morphology score (similarity to uninfected cells); higher = more like uninfected cells
# Conditions: 24 h
row,SMILES,morphology score
1,C=C1C(=O)O[C@@H]2/C=C(\C)CC/C=C(\C)CC[C@@H]12 [costunolide] (10 µM),0.222
2,N[C@@H](CSC(c1ccccc1)(c1ccccc1)c1ccccc1)C(=O)O [S-trityl-L-cysteine] (0.833333 µM),0.107
3,CN1c2ccccc2C(NCCCCCCC(=O)O)c2ccc(Cl)cc2S1(=O)=O (stereo not drawn) [tianeptine] (10 µM),0.237
4,O=C(O)CCN(O)C(=O)CCCCCCCCC1CC1 (10 µM),0.0952
5,OC(c1ccc(-c2ccc(CN3CCN(Cc4ccncc4)CC3)cc2)c(F)c1)(C(F)(F)F)C(F)(F)F (10 µM),-0.228
6,CC(C)(C)NCC(O)c1cc(Br)no1 (stereo not drawn) [broxaterol] (10 µM),-0.00593
7,O=C(O)c1cc(O)c2c(c1)C(=O)c1cccc(O)c1C2=O [rhein] (10 µM),0.272
8,CC1(C)S[C@@H]2[C@H](NC(=O)[C@H](C(=O)O)c3ccsc3)C(=O)N2[C@H]1C(=O)O [ticarcillin] (10 µM),-0.0272
9,CCNC(=O)CCC/C=C\C[C@@H]1[C@@H](/C=C/[C@@H](O)CCc2ccccc2)[C@H](O)C[C@@H]1O [bimatoprost] (10 µM),0.0397
10,O=c1[nH]cnc2c1cnn2[C@@H]1O[C@H](CO)[C@@H](O)[C@H]1O [allopurinol-riboside] (10 µM),0.0253
11,CCOc1cc(N2CCC(O)CC2)ccc1Nc1ncc2c(n1)N(C)c1ccccc1C(=O)N2C (0.833333 µM),-0.0631
12,C[C@H](CS)C(=O)N1CCC[C@H]1C(=O)O [captopril] (10 µM),0.0071
13,O=C(OCC(COC(=O)c1cccnc1)(COC(=O)c1cccnc1)COC(=O)c1cccnc1)c1cccnc1 [niceritrol] (0.833333 µM),0.129
14,CCC/N=C1\S/C(=C\c2ccc(OC[C@H](O)CO)c(Cl)c2)C(=O)N1c1ccccc1C [ponesimod] (10 µM),-0.2
15,CC1C(=O)OC2C(O)C34C5CC(C(C)(C)C)C36C(OC(=O)C6O)OC4(C(=O)O5)C12O (stereo not drawn) [ginkgolide-B] (10 µM),0.264
16,CCC(=O)[C@@]1(C)[C@H](C)C[C@H]2[C@@H]3CCC4=CC(=O)C=C[C@]4(C)[C@H]3[C@@H](O)C[C@@]21C [rimexolone] (10 µM),0.134

row,SMILES,morphology score
1,C=CCn1c(=O)c2cnc(Nc3ccc(N4CCN(C)CC4)cc3)nc2n1-c1cccc(C(C)(C)O)n1 (10 µM),-0.0169
2,CCN(CC)C(=S)SSC(=S)N(CC)CC [disulfiram] (10 µM),0.548
3,NC(=O)N/N=C/c1ccc(Oc2ccc(F)cc2)cc1 (10 µM),-0.137
4,Cn1cc(/C=C2\C(=O)Nc3cccnc32)c2ccccc21 (10 µM),-0.0337
5,Cc1cc(C)cc(OCC2CNC(=O)O2)c1 (stereo not drawn) [metaxalone] (10 µM),0.134
6,CN1[C@@H]2CC[C@H]1C[C@@H](OC(=O)C(CO)c1ccccc1)C2 (stereo partly drawn) (10 µM),-0.21
7,C[C@H](/C=C/[C@H](C)C(C)(C)O)[C@H]1CC[C@H]2/C(=C/C=C3C[C@@H](O)C[C@H](O)C3)CCC[C@]12C [paricalcitol] (10 µM),0.0995
8,CC(C)(O)[C@@H]1[C@H]2OC(=O)[C@@H]1[C@]1(O)C[C@H]3O[C@]34C(=O)O[C@H]2[C@]14C [picrotin] (10 µM),0.0343
9,COC(=O)c1c(C)[nH]c(C)c1C(=O)c1ccccc1Cc1ccccc1 (10 µM),-0.254
10,CC(C)[C@@H](C(=O)Nc1nccs1)c1ccc(Cl)cc1 (10 µM),0.0344
11,C[C@H](CCC(=O)O)[C@H]1CC[C@H]2[C@@H]3[C@H](O)C[C@@H]4C[C@H](O)CC[C@]4(C)[C@H]3C[C@H](O)[C@]12C [cholic-acid] (10 µM),0.0109
12,NNC(=O)CSc1nc2scc(-c3ccccc3)c2c(=O)n1-c1ccccc1 (10 µM),-0.0192
13,O=C1c2c(O)cc(O)cc2O[C@H](c2ccc(O)c(O)c2)[C@H]1O [taxifolin] (10 µM),0.187
14,CC1(C)CC[C@]2(NC(=O)C(C)(F)F)CC[C@]3(C)[C@H](C(=O)C=C4[C@@]5(C)C=C(C#N)C(=O)C(C)(C)[C@@H]5CC[C@]43C)[C@@H]2C1 [Omaveloxolone (RTA-408)] (10 µM),-0.212
15,C[C@H]1C[C@@H]2[C@H]([C@@H](O)C[C@@]3(C)[C@H]2CC[C@]3(O)C(=O)COC(=O)CCC(=O)O)[C@@]2(C)C=CC(=O)C=C12 [methylprednisolone-sodium-succinate] (10 µM),-0.0168

# Test system: Vero E6 infected with SARS-CoV-2
# Assay: SARS-CoV-2 infection rate relative to infected DMSO; higher = more infection, active = 60 or less
# Conditions: 24 h
row,SMILES,SARS-CoV-2 infection rate
1,CCCCNNC(=O)c1ccc(Br)cc1 (0.833333 µM),116% (inactive)
2,CC[C@@H](C(=O)[C@@H](C)[C@@H](O)[C@H](C)[C@@H]1O[C@@H]([C@@H](CC)C(=O)O)CC[C@@H]1C)[C@H]1O[C@]2(C=C[C@@H](O)[C@]3(CC[C@@](C)([C@H]4CC[C@](O)(CC)[C@H](C)O4)O3)O2)[C@H](C)C[C@@H]1C [Salinomycin (Procoxacin)] (10 µM),108% (inactive)
3,CCCC[C@@H](C=O)NC(=O)[C@H](CC(C)C)NC(=O)OCc1ccccc1 [calpeptin] (10 µM),12.5% (active)
4,CN1CCCN(C(c2ccccc2)c2ccc(Cl)cc2)CC1 (stereo not drawn) [homochlorcyclizine] (10 µM),59.5% (active)
5,CN[C@H](CC(C)C)C(=O)N[C@H]1C(=O)N[C@@H](CC(N)=O)C(=O)N[C@H]2C(=O)N[C@H]3C(=O)N[C@H](C(=O)N[C@H](C(=O)O)c4cc(O)cc(O)c4-c4cc3ccc4O)[C@H](O)c3ccc(c(Cl)c3)Oc3cc2cc(c3O[C@@H]2O[C@H](CO)[C@@H](O)[C@H](O)[C@H]2O[C@H]2C[C@](C)(N)[C@H](O)[C@H](C)O2)Oc2ccc(cc2Cl)[C@H]1O (10 µM),104% (inactive)
6,CCOCC(O)COc1ccc(NC(=O)CC[S+](C)C)cc1 (stereo not drawn) [suplatast] (10 µM),102% (inactive)
7,CC(C)(Oc1ccc(CCNC(=O)c2ccc(Cl)cc2)cc1)C(=O)O [bezafibrate] (10 µM),104% (inactive)
8,CNCC[C@@H](Oc1ccccc1C)c1ccccc1 [atomoxetine] (10 µM),102% (inactive)
9,O=C(Nc1ccc(Br)cc1)c1cc(Br)cc(Br)c1O [tribomsalan] (10 µM),106% (inactive)
10,C=C1C(=O)O[C@@H]2/C=C(\C)CC/C=C(\C)CC[C@@H]12 [costunolide] (10 µM),78.5% (inactive)
11,N[C@@H](CSC(c1ccccc1)(c1ccccc1)c1ccccc1)C(=O)O [S-trityl-L-cysteine] (0.833333 µM),110% (inactive)
12,CN1c2ccccc2C(NCCCCCCC(=O)O)c2ccc(Cl)cc2S1(=O)=O (stereo not drawn) [tianeptine] (10 µM),104% (inactive)
13,O=C(O)CCN(O)C(=O)CCCCCCCCC1CC1 (10 µM),102% (inactive)
14,OC(c1ccc(-c2ccc(CN3CCN(Cc4ccncc4)CC3)cc2)c(F)c1)(C(F)(F)F)C(F)(F)F (10 µM),104% (inactive)
15,CC(C)(C)NCC(O)c1cc(Br)no1 (stereo not drawn) [broxaterol] (10 µM),112% (inactive)
16,O=C(O)c1cc(O)c2c(c1)C(=O)c1cccc(O)c1C2=O [rhein] (10 µM),99.5% (inactive)

row,SMILES,SARS-CoV-2 infection rate
1,CC1(C)S[C@@H]2[C@H](NC(=O)[C@H](C(=O)O)c3ccsc3)C(=O)N2[C@H]1C(=O)O [ticarcillin] (10 µM),97.5% (inactive)
2,CCNC(=O)CCC/C=C\C[C@@H]1[C@@H](/C=C/[C@@H](O)CCc2ccccc2)[C@H](O)C[C@@H]1O [bimatoprost] (10 µM),103% (inactive)
3,O=c1[nH]cnc2c1cnn2[C@@H]1O[C@H](CO)[C@@H](O)[C@H]1O [allopurinol-riboside] (10 µM),109% (inactive)
4,CCOc1cc(N2CCC(O)CC2)ccc1Nc1ncc2c(n1)N(C)c1ccccc1C(=O)N2C (0.833333 µM),114% (inactive)
5,C[C@H](CS)C(=O)N1CCC[C@H]1C(=O)O [captopril] (10 µM),104% (inactive)
6,O=C(OCC(COC(=O)c1cccnc1)(COC(=O)c1cccnc1)COC(=O)c1cccnc1)c1cccnc1 [niceritrol] (0.833333 µM),96.5% (inactive)
7,CCC/N=C1\S/C(=C\c2ccc(OC[C@H](O)CO)c(Cl)c2)C(=O)N1c1ccccc1C [ponesimod] (10 µM),108% (inactive)
8,CC1C(=O)OC2C(O)C34C5CC(C(C)(C)C)C36C(OC(=O)C6O)OC4(C(=O)O5)C12O (stereo not drawn) [ginkgolide-B] (10 µM),93% (inactive)
9,CCC(=O)[C@@]1(C)[C@H](C)C[C@H]2[C@@H]3CCC4=CC(=O)C=C[C@]4(C)[C@H]3[C@@H](O)C[C@@]21C [rimexolone] (10 µM),98.5% (inactive)
10,C=CCn1c(=O)c2cnc(Nc3ccc(N4CCN(C)CC4)cc3)nc2n1-c1cccc(C(C)(C)O)n1 (10 µM),96% (inactive)
11,CCN(CC)C(=S)SSC(=S)N(CC)CC [disulfiram] (10 µM),23% (active)
12,NC(=O)N/N=C/c1ccc(Oc2ccc(F)cc2)cc1 (10 µM),112% (inactive)
13,Cn1cc(/C=C2\C(=O)Nc3cccnc32)c2ccccc21 (10 µM),92.5% (inactive)
14,Cc1cc(C)cc(OCC2CNC(=O)O2)c1 (stereo not drawn) [metaxalone] (10 µM),97% (inactive)
15,CN1[C@@H]2CC[C@H]1C[C@@H](OC(=O)C(CO)c1ccccc1)C2 (stereo partly drawn) (10 µM),106% (inactive)
16,C[C@H](/C=C/[C@H](C)C(C)(C)O)[C@H]1CC[C@H]2/C(=C/C=C3C[C@@H](O)C[C@H](O)C3)CCC[C@]12C [paricalcitol] (10 µM),104% (inactive)
